For 19 compounds, cell viability results are on record in the supplement of paper PMC10981050.

Several values for one entry are separate records, joined by “and”; a condition that tells them apart may be missing. Equal values may be shown once.

For this experiment, the system named is K562. Kind of experiment: cell viability relative to vehicle control; higher = less cytotoxic. The settings on record: 10 µM; SRSF2 genotype: SRSF2 P95H/wt. The gist of the method: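 Screening covered the Selleck bioactive, kinase and epigenetic probe libraries, less identity-inconsistent compounds, on CRISPR-edited mutant clones and isogenic wild-type clones of four leukaemia lines. Cells, at 2000 per well in 50 µL medium, received a single 10 µM acoustically dispensed dose. After 48 h the supernatant was removed and CellTiter-Glo luminescence was read. Viability was analysed in Genedata Screener as percent of the on-plate vehicle control.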
As for `CCCCCCCCCCCCCCCC(=O)OC` [Methyl palmitate], the cell viability was 103% and 99.7%.
The result for `O=[N+]([O-])c1ccc(S(=O)(=O)N2CCN(c3ccnc4cc(Cl)ccc34)CC2)c([N+](=O)[O-])c1` reads 69.2% and 80.5%; that for `Clc1ccc(COC(Cn2ccnc2)c2ccc(Cl)cc2Cl)c(Cl)c1` (centres undefined) [Miconazole (Monistat)], 65.6% and 81%; that for `C[n+]1cc2c3c(ccc2c2ccc4cc5c(cc4c21)OCO5)OCO3` [Sanguinarine chloride], 0.68% and 0.46%.
The result for `CC1(C)Cc2c(sc(NC(=O)c3ccn[nH]3)c2C(N)=O)C(C)(C)O1` reads 103% and 101%.
The result for `CCN=C1N[C@@H]2[C@@H](O)[C@H](O)[C@@H](CO)O[C@@H]2S1` [Thiamet G] reads 99.9% and 104%; that for `O=C(c1cccc(Cl)c1F)N1CCN(Cc2cccc(Nc3nccs3)n2)CC1`, 44.2% and 57.2%.
For `O=C(Cn1ccnc1[N+](=O)[O-])NCc1ccccc1` [Benznidazole], the cell viability is 96.1% and 92.1%.
The result for `CC[C@@]1(O)C(=O)OCc2c1cc1n(c2=O)Cc2cc3cc(O)ccc3nc2-1` [Hydroxy Camptothecine] reads 10.4% and 26.6%; that for `C[C@H](Nc1ncnc2[nH]cnc12)c1cc2ccc(F)cc2nc1-c1ccccn1`, 90.3% and 89.3%.
The result for `CC1(C)[C@@H](O[C@H]2O[C@H](C(=O)O)[C@@H](O)[C@H](O)[C@H]2O[C@@H]2O[C@H](C(=O)O)[C@@H](O)[C@H](O)[C@H]2O)CC[C@]2(C)[C@H]3C(=O)C=C4[C@@H]5C[C@@](C)(C(=O)O)CC[C@]5(C)CC[C@@]4(C)[C@]3(C)CC[C@@H]12` [Dipotassium glycyrrhizinate] reads 105% and 104%; that for `O=C(NC1(c2ccccc2)CC1)c1c(CN2CCC(N3CCCCC3)CC2)c(-c2cccc(C(F)(F)F)c2)nc2cc(Br)ccc12`, 8.23% and 19.8%; that for `O=c1cc(-c2ccc(O)cc2)oc2cccc(O)c12` [4',5-Dihydroxyflavone], 89.4% and 86%.
The result for `C[C@@H]1CC[C@H]2C(C)(C)[C@H]3C[C@@]12CC[C@@]3(C)O` [Cedrol] reads 106% and 97.2%.
Take `N#Cc1cc2cc(CN3CCC(Nc4ncnc5sc(CC(F)(F)F)cc45)CC3)ccc2[nH]1`: the cell viability is 3.53% and 2.57%.
For `CCC(CC)(NC(=O)C(C)C)C(=O)N[C@@H](CCCN=C(N)N)C(=O)NC1(C(=O)NC(c2ccc(F)cc2)c2ccc(F)cc2)CCCC1`, the cell viability is 98.6% and 103%.
The result for `CNCCc1ccccn1` [Betahistine] reads 102% and 100%; that for `O=C(O)c1ccc(O)cc1` [4-Hydroxybenzoic acid], 93.3% and 100%; that for `CC(C)C(=O)Nc1ccc([N+](=O)[O-])c(C(F)(F)F)c1` [Flutamide (Eulexin)], 92.3% and 90.8%.
